Assay results reported in PubChem BioAssay AID504810 (National Center for Advancing Translational Sciences (NCATS), 2011).
In all, about 330,000 compounds went through this assay and about 670 (0.2%) were called active.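 How the source made its calls: active means activity change below a set negative limit, meaning inhibition stronger than a set level (cut at about -70% in these data); inconclusive means activity change between two set negative limits; inactive means the rest.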 The full list was thinned out, with actives kept by preference.

biological target: Thyrotropin receptor (Homo sapiens) (UniProt P16473); assay: Antagonists of the Thyroid Stimulating Hormone Receptor: HTS campaign; settings: TSHR-expressing cells, TSH-stimulated cAMP HTRF, 2 h; at 11.5 µM; hits give low values
Description: The thyroid-stimulating hormone receptor (TSHR) is a member of the 7 trans-membrane-spanning receptor (7TMR) family of cell surface receptors. TSHR-mediated hyperthyroidism is important in thyroid pathology. The development of small molecule antagonists of TSHR may lead to therapeutic approaches for TSHR-mediated hyperthyroidism caused by constitutively activating mutations or stimulating auto-antibodies associated with Graves' disease. Graves' disease is the leading cause of hyperthyroidism and is caused by autoantibodies that stimulate TSHR (TsAbs) causing thyroid growth and unregulated overproduction of thyroid hormones and existing treatments have liabilities (agranulocytosis). In addition, TSHRs are known to be expressed in multiple extrathyroidal tissues including bone, brain, kidney, testis, fat and cells of the immune system but the role of the TSHR in these tissues is not clear. Therefore, TSHR antagonists/inverse agonists could be used as probes of extrathyroidal TSHR function. Finally, TSHR inverse agonists, which are a subclass of antagonists that inhibit agonist-independent (or basal or constitutive) TSHR signaling, could be used to inhibit TSH-independent signaling in patients with recurrent or metastatic thyroid cancer who are receiving thyroid hormone to suppress TSH. In collaboration between scientist from the NCGC and the NIDDK, a miniaturized HTRF high-throughput screen was developed. It's a cell based assay, where an anti cAMP antibody contains a fluorescent cryptate tag (excitation 337 nm; emission 620 nm) and the acceptor is cAMP-d2 (excitation 620 nm; emission 665 nm). When antibody and cAMP-d2 interact and are excited by a 337 nm light, a FRET occurs resulting in emission at 665 nm. The assay is competition between cAMP-d2 and cAMP (from the cell lysate). The homogeneous protocol allows for one step dispense after stimulation that is automation friendly. NIH Chemical Genomics Center [NCGC] NIH Molecular Libraries Probe Centers Network [MLPCN] MLPCN Grant: MH090855-01 Assay Submitter (PI): Marvin Gerhengorn
1. 3ul of 200 TSHR freshly harvested cells/well are dispensed into a 1536 TC-treated white solid bottom plate. 2. Through pintool addition, 23nl of compounds and control in 100% DMSO are added to the plate. 3. Then 1ul of EC80 TSH (4nM final) is added to the plate. 4. Assay is incubated at 37 deg C for 2 hours. 5. 2ul of cAMP antibody diluted 1:20 in lysis buffer is added. 6. Immediately following, 2ul of d2 diluted 1:20 in HBSS is added seperately. 7. The assay is incubated for 30 minutes at ambient room temperature. 8. The result is obtained by using a ViewLux read-out with HTRF settings.
On the % scale 0 is the no-effect control and ±100 the full control effect.

Thyrotropin receptor (Homo sapiens), sequence (P16473 whole entry, looked up): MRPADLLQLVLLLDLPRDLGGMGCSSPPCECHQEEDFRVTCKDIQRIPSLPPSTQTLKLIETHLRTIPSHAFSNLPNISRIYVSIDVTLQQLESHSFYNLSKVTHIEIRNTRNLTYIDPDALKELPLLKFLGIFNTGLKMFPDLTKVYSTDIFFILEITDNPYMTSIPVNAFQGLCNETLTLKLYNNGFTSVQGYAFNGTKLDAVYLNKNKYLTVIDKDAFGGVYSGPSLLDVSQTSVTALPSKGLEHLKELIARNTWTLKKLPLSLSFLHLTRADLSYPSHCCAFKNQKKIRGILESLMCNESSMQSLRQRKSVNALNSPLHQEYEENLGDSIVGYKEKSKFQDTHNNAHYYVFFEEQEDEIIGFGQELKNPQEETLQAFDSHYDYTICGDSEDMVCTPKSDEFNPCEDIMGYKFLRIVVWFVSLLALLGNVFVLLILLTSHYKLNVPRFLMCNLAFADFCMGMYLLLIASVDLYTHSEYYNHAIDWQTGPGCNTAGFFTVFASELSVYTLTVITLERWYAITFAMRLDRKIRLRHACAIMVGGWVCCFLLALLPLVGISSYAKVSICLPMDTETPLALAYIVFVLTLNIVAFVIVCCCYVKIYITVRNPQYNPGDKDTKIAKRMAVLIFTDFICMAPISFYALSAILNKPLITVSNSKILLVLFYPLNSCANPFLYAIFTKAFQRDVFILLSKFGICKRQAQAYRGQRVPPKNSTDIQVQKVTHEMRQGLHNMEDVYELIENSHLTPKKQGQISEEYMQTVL

| SMILES | activity change, negative = inhibition |
| --- | --- |
| CCOC(=O)c1ncn2c1[C@@H]1CCCN1C(=O)c1cc(OC)ccc1-2 | -12.5% (inactive) |
| COC(=O)C1=C(c2cccc(OCc3ccccc3)c2)C[C@@H]2CC[C@H]1N2C(=O)NCc1ccc(Br)cc1 | -5.89% (inactive) |
| C[C@]12CCC3C(CC[C@H]4C[C@@H](O)CC[C@]34C)C1CC[C@@H]2O (stereo not given in full) | 3.15% (inactive) |
| c1ccc2c(c1)[I+]c1ccccc1-2 | -36.8% (inactive) |
| C[C@]12CC[C@H](O)C[C@H]1CC[C@@H]1C2CC[C@]2(C)[C@@H](C3=CC(=O)OC3)[C@@H](O)C[C@]12O (stereo not given in full) | -81.8% (active) |
| COC(=O)C1=C(c2ccc(F)cc2OCc2ccccc2)C[C@@H]2CC[C@H]1N2C(=O)NCc1ccc(Cl)cc1 | -10% (inactive) |
| C[C@]12CCC3C(CC[C@H]4C[C@@H](O)CC[C@]34C)C1C[C@@H](O)[C@H]2O (stereo not given in full) | 2.4% (inactive) |
| CC(=O)NBr | -6.86% (inactive) |
| CC(=O)c1c(O)c(C)c(O)c(Cc2c(O)c3c(c(C(=O)/C=C/c4ccccc4)c2O)OC(C)(C)C=C3)c1O | -26.9% (inactive) |
| COC(=O)C1=C(c2ccc(-c3ccccc3)c(F)c2)C[C@@H]2CC[C@H]1N2C(=O)NCc1ccc(F)cc1 | -85% (active) |
